Calls of active or inactive are those of the source. Rule for the calls: active = hit-call score of the fitted dose curve at least 0.9, where 1 is the maximum; inactive = score below 0.9.
What was measured:
[1] = ATG_CRE_CIS: Attagene CIS-FACTORIAL HepG2 Assay for human cAMP Responsive Element (CRE) binding protein 3 (AID 2282926); details: HepG2 CRE cis-reporter, Attagene multiplexed mRNA; actives raise or lower the signal
Procedure, shortened: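 Readout: fluorescently labelled reporter transcripts resolved by capillary electrophoresis after RT-PCR, taken 24 h post-dosing in transfected HepG2. Endogenous transcription factor activity drives each cis-element reporter; gain or loss of signal fitted relative to DMSO control.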

[2] = target: CCAAT/enhancer-binding protein beta (Homo sapiens) (UniProt P17676); experiment: ATG_C_EBP_CIS: Attagene CIS-FACTORIAL HepG2 Assay for human CCAAT/Enhancer Binding Protein (C/EBP) beta (AID 2282927); details: HepG2 Attagene cis-factorial transcription factor reporter; actives raise or lower the signal
Procedure, shortened: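 Chemical-treated HepG2 cells (24 h) bearing cis-regulated reporter constructs were processed for total RNA, then reverse transcription, PCR amplification, fluorescent primer extension and fragment analysis; gain- and loss-of-signal were fitted against DMSO.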

[3] = ATG_CMV_CIS: Attagene CIS-FACTORIAL HepG2 Assay for human CMV (Internal Marker) (AID 2282928); details: HepG2 CMV promoter reporter, transcription factor profiling; actives raise or lower the signal;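 note: endpoint acts as a background internal control marker rather than a target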
Procedure, shortened: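 Readout: fluorescent reporter cDNA fragments separated by capillary electrophoresis after RT-PCR and HpaI cut. Cells: HepG2 carrying transfected cis-promoter reporter constructs, dosed 24 h. Endpoint serves as background internal-marker control, fit bidirectionally versus DMSO.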

[4] = ATG_DR4_LXR_CIS: Attagene CIS-FACTORIAL HepG2 Assay for human Liver X Receptor (LXR), DR4 submotif (AID 2282929); details: HepG2 Attagene DR4 cis-reporter, mRNA transcription; actives raise or lower the signal
Procedure, shortened: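 HepG2 cells were transiently transfected with multiple cis-regulated reporter units and dosed for 24 hours. The DR4 reporter mRNA was quantified by RT-PCR, 6-FAM labelling and capillary electrophoresis. Bidirectional fits used DMSO as baseline.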

[5] = target: Aryl hydrocarbon receptor (Homo sapiens) (UniProt P35869); experiment: ATG_Ahr_CIS: Attagene CIS-FACTORIAL HepG2 Assay for human Aryl Hydrocarbon Receptor (Ahr) (AID 2282930); details: HepG2 AhR cis-factorial reporter transcription; actives raise or lower the signal
Procedure, shortened: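 Following 24 h of chemical dosing, transfected HepG2 liver cells with cis-driven reporter units were lysed for RNA; reporter mRNA was quantified via RT-PCR and capillary electrophoresis, and responses fitted bidirectionally from DMSO.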

[6] = ATG_AP_1_CIS: Attagene CIS-FACTORIAL HepG2 Assay for human Activator Protein 1 (AP-1) (AID 2282931); details: HepG2 Attagene cis-factorial AP-1 reporter mRNA; actives raise or lower the signal
Procedure, shortened: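 HepG2 cells transiently transfected with cis-element-driven reporter transcription units, dosed for 24 hours. Reporter mRNA measured by RT-PCR, 6-FAM labelling, HpaI digestion and capillary electrophoresis. Bidirectional fitting against DMSO baseline.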

[7] = ATG_AP_2_CIS: Attagene CIS-FACTORIAL HepG2 Assay for human Activator Protein 2 (AP-2) (AID 2282932); details: HepG2 AP-2 cis-reporter, Attagene transcription factor profiling; actives raise or lower the signal
Procedure, shortened: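 Assay in transfected HepG2 with promoter-regulated reporters, 24 h incubation after dosing. Signal is reporter mRNA fluorescence (RT-PCR, capillary electrophoresis), analysed for both increases and decreases relative to DMSO controls.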

[8] = ATG_BRE_CIS: Attagene CIS-FACTORIAL HepG2 Assay for human Bone Morphogenetic Protein (BMP) Response Element (BRE) (AID 2282933); details: HepG2 BMP response element reporter, Attagene transcription factor profiling; actives raise or lower the signal
Procedure, shortened: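 HepG2 cells transiently transfected with multiplexed cis-element reporter units were dosed with chemical for 24 h. Reporter mRNA was measured by RT-PCR with fluorescent labelling, HpaI digestion and capillary electrophoresis; bidirectional fitting relative to DMSO.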

[9] = target: Retinoic acid receptor alpha (Homo sapiens) (UniProt P10276); experiment: ATG_DR5_RAR_CIS: Attagene CIS-FACTORIAL HepG2 Assay for human Retinoic Acid Receptor Alpha (RARE), DR5 submotif (AID 2282934); details: HepG2 Attagene cis-factorial RARE DR5 reporter, mRNA; actives raise or lower the signal;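 for AC50: reporter responds to endogenous RAR alpha beta and gamma in HepG2 not RARA alone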
Procedure, shortened: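 Transfected HepG2 reporter cells are exposed to chemicals for 24 h. Then RNA is extracted and the DR5 element reporter transcript is measured by RT-PCR and capillary electrophoresis, with bidirectional curve fitting relative to DMSO.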

[10] = target: Transcription factor E2F1 (Homo sapiens) (UniProt Q01094); experiment: ATG_E2F_CIS: Attagene CIS-FACTORIAL HepG2 Assay for human E2F Transcription Factor 1 (AID 2282935); details: HepG2 Attagene cis-reporter, E2F reporter RNA transcripts; actives raise or lower the signal
Procedure, shortened: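 In this cis-factorial format, endogenous factor activity drives transfected reporters in HepG2; transcripts collected at 24 h are quantified by fluorescence after RT-PCR and capillary separation.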

Measured: AC50

Chain of Aryl hydrocarbon receptor (Homo sapiens) (P35869 whole entry, looked up): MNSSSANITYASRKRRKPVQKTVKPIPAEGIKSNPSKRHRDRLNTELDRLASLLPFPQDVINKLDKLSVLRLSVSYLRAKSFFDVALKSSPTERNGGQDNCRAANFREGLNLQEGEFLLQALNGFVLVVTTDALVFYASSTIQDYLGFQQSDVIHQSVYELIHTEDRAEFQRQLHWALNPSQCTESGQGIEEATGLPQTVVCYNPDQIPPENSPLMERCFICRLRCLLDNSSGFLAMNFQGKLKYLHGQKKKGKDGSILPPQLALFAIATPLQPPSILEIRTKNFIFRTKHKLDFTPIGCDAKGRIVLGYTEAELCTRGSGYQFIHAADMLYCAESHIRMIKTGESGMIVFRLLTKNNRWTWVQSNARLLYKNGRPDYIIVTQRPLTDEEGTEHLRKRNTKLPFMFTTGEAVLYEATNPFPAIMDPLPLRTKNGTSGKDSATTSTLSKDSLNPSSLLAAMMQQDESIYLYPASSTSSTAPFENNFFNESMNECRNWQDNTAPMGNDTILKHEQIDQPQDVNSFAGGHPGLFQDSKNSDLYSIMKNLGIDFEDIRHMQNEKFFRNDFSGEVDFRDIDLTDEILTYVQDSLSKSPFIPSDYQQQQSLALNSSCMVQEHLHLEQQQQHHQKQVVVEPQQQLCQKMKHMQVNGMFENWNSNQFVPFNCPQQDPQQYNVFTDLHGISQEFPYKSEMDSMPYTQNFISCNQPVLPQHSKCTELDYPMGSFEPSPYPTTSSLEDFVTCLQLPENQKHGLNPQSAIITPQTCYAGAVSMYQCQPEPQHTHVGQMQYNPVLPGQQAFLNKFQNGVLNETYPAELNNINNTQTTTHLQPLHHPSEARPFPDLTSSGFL
Chain of Transcription factor E2F1 (Homo sapiens) (Q01094 whole entry, looked up): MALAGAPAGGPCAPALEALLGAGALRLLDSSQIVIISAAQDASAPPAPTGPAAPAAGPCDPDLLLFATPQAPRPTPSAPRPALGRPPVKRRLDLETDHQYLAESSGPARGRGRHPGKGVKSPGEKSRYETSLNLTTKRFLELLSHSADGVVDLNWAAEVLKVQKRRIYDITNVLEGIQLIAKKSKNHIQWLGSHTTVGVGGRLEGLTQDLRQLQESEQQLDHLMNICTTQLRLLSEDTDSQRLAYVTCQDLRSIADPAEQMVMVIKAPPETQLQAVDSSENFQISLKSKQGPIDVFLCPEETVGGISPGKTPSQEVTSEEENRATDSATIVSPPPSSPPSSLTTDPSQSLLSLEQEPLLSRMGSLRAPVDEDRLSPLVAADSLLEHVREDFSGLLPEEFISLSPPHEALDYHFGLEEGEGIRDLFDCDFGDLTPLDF
Chain of Retinoic acid receptor alpha (Homo sapiens) (P10276 whole entry, looked up): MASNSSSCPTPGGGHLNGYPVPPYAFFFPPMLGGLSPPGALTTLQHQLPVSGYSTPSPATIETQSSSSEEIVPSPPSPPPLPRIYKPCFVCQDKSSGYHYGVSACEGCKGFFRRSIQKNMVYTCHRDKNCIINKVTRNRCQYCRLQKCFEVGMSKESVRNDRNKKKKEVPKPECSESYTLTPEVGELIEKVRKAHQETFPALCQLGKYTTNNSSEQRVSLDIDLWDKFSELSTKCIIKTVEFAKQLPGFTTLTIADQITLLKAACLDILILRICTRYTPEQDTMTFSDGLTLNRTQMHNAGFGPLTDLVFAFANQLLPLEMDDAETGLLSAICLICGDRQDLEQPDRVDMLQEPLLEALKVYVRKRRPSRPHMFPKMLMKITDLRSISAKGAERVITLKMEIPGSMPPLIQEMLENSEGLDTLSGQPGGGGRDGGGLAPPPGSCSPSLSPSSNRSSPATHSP
Chain of CCAAT/enhancer-binding protein beta (Homo sapiens) (P17676 whole entry, looked up, the tested form may be a part): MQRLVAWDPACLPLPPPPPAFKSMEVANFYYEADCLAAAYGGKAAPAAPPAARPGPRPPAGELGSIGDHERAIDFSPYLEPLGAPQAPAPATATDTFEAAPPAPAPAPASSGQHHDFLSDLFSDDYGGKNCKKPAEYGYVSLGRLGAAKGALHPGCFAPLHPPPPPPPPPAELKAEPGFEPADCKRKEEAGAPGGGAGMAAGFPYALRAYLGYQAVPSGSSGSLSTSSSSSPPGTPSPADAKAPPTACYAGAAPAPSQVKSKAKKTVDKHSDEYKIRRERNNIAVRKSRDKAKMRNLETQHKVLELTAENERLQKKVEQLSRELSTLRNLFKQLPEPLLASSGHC

Cc1ccc2oc(=O)ccc2c1
not listed: [10]
inactive: all other assays above

CC=CCO
inactive: all assays above

O=C(O)CC(C(=O)O)C(CC(=O)O)C(=O)O (configuration not stated)
inactive: all assays above

CCOCC(=O)O
inactive: all assays above

O=C(O)C(c1ccc(Cl)cc1)c1ccc(Cl)cc1
not listed: [10]
inactive: all other assays above

c1cc(N(CC2CO2)CC2CO2)ccc1OCC1CO1 (configuration not stated)
active: [1] 12.6 µM | [3] 91.5 µM | [4] 6.98 µM | [7] 25.8 µM | [9] 83.1 µM
inactive: all other assays above

COC(=O)/C=C/C(C)=C\C=C\C(C)=C\C=C\C=C(C)\C=C\C=C(C)\C=C\C(=O)O
not listed: [10]
inactive: all other assays above

c1c[nH]cn1
not listed: [10]
inactive: all other assays above

CC(C)(C)c1ccc(N)cc1
not listed: [10]
inactive: all other assays above

O=C(Cl)c1cc(C(=O)Cl)cc(C(=O)Cl)c1
active: [5] 77.5 µM | [8] 125 µM
not listed: [10]
inactive: all other assays above

CCCCCCCCCCCCCOP(=O)(O)O
not listed: [10]
inactive: all other assays above

c1ccc(CCCc2ccncc2)cc1
active: [3] 43.2 µM | [6] 37.7 µM | [7] 100 µM | [8] 93.3 µM
not listed: [10]
inactive: all other assays above

C[Si](C)(C)O[Si](O)(O)O
inactive: all assays above

COc1ccc([C@@H]2CC(=O)c3c(O)cc(O[C@@H]4O[C@H](CO[C@@H]5O[C@@H](C)[C@H](O)[C@@H](O)[C@H]5O)[C@@H](O)[C@H](O)[C@H]4O)cc3O2)cc1OC
inactive: all assays above

O=S(=O)(Oc1ccc(Cl)cc1Cl)c1ccccc1
active: [3] 46.7 µM | [4] 48.8 µM | [8] 61.4 µM
inactive: all other assays above

Oc1ccc(Cl)cc1Cc1cc(Cl)ccc1O
inactive: [2] | [3] | [5] | [10]
active: [1] 3.51 µM | [4] 7.95 µM | [6] 17.6 µM | [7] 15.4 µM | [8] 3.46 µM | [9] 3.08 µM

NC(=O)OCC(COC(N)=O)c1ccccc1
not listed: [10]
inactive: all other assays above

CCCCCCCCC(=O)OCC
inactive: all assays above

Cc1cc(O)c(Cl)c(C)c1Cl
active: [3] 23.9 µM
not listed: [10]
inactive: all other assays above

O=C1CCCN1CCO
not listed: [10]
inactive: all other assays above

O=C(O)c1ccccc1Nc1cccc(C(F)(F)F)c1
active: [4] 9.37 µM | [6] 60 µM
not listed: [10]
inactive: all other assays above

CCCCCCCCCCOS(=O)(=O)O
active: [4] 67 µM | [9] 61.3 µM
not listed: [10]
inactive: all other assays above

CCC(C)(C)C1CCCCC1OC(C)=O (configuration not stated)
active: [3] 155 µM | [6] 158 µM
inactive: all other assays above

CN(C)c1ccc(N=Nc2ccccc2C(=O)O)cc1
active: [3] 137 µM | [4] 29.7 µM | [6] 37.7 µM
not listed: [10]
inactive: all other assays above

COC(=O)c1ccc2cc(C(=O)OC)ccc2c1
inactive: all assays above

CCCCC(CC)CCC(CC(C)C)OS(=O)(=O)O (configuration not stated)
active: [1] 142 µM | [6] 139 µM
inactive: all other assays above

COc1cc(NC(=O)CC(C)=O)c(OC)cc1Cl
active: [5] 40.1 µM
not listed: [10]
inactive: all other assays above

CCCCC(CC)COC(=O)c1ccccc1O (configuration not stated)
not listed: [10]
inactive: all other assays above

CCCOCCOCCOCCO
not listed: [9] | [10]
inactive: all other assays above

CC1=Nc2ccc3ccccc3c2C1(C)C
active: [3] 66.4 µM | [6] 66 µM | [8] 65.7 µM
inactive: all other assays above

CNC(=S)NN
not listed: [10]
inactive: all other assays above

CC(C)(C)C1CCCCC1=O (configuration not stated)
inactive: all assays above

CC(C)(C)C(=O)CCc1ccc(Cl)cc1
inactive: all assays above

CCN(CC)c1ccc(C(=O)c2ccccc2C(=O)O)c(O)c1
not listed: [10]
inactive: all other assays above

NNC(=O)c1cccc(C(=O)NN)c1
inactive: all assays above

CC1(C)O[C@@H]2C[C@H]3[C@@H]4C[C@H](F)C5=CC(=O)CC[C@]5(C)[C@H]4[C@@H](O)C[C@]3(C)[C@]2(C(=O)CO)O1
not listed: [10]
inactive: all other assays above

OCCN(CCO)c1ccccc1
active: [5] 13.7 µM
inactive: all other assays above

[Cl][In]([Cl])[Cl]
not listed: [10]
inactive: all other assays above

O=C(Nc1ccccc1)c1ccccc1O
active: [2] 53.4 µM | [5] 19.1 µM | [6] 27 µM | [8] 30.7 µM
not listed: [10]
inactive: all other assays above

CC(=O)[C@H]1[C@H](C#N)C[C@H]2[C@@H]3CC=C4C[C@@H](O)CC[C@]4(C)[C@H]3CC[C@@]21C
inactive: all assays above

CC(C)CCCC(C)CC=O (configuration not stated)
inactive: all assays above

NC(=O)NNC(N)=O
inactive: all assays above

CC(C)c1ccc2c(c1)CC[C@H]1[C@](C)(CN)CCC[C@]21C
active: [3] 5.78 µM | [4] 5.39 µM | [6] 5.99 µM | [8] 5.7 µM | [9] 6.12 µM | [10] 6.03 µM
inactive: [1] | [2] | [5] | [7]

CC(=O)[C@@]1(O)CC[C@H]2[C@@H]3C[C@H](C)C4=CC(=O)C=C[C@]4(C)[C@@]3(F)[C@@H](O)C[C@@]21C
active: [9] 100 µM
inactive: all other assays above

CCCCC/C=C\CCC=O
inactive: all assays above

O=C1CCCCCCCCCCC(=O)OCCO1
inactive: all assays above

CCCCCCCCCCOC(C)=O
inactive: all assays above

CCC(Cc1ccccc1)(C(=O)c1ccc(N2CCOCC2)cc1)N(C)C (configuration not stated)
active: [6] 72.1 µM | [9] 73.1 µM
inactive: all other assays above

CC(C)CC(O)Cc1ccccc1 (configuration not stated)
inactive: all assays above

CC(C)COC(=O)C=Cc1ccccc1
active: [6] 139 µM
inactive: all other assays above

O=C(c1ccccc1)C1CCC1
inactive: all assays above

From PubChem BioAssay (EPA / NIEHS)
